Assay results taken from PubChem BioAssay AID1159580 (chemical genetic matrix, 2015).
“And” between values parts separate entries of the source, which are not always exact repeats. Identical values can stand only once. Out of some 5,500 compounds screened, about 2,000 (36%) were called active. Not shown: some 18% with an inconclusive outcome. No stated cut-off is given here; in the data, active means normalized growth mostly below about 0.91 (no sharp cut-off); inconclusive means no clear call, values can overlap the other calls; inactive means mostly above about 0.92. The list shows a part of the results.

Assay: chemical genetic growth profiling, strain panel (AID 1159580);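 further: tested at 20 µM; growth read once vehicle control cultures reached saturation at 30 °C; 1 = growth at the plate median or of vehicle wells; lower values mean less growth of the strain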
Details: S. cerevisiae deletion strains, growth OD

Measured: normalized growth

O=C(c1ccccc1)c1ccc2n1CCC2C(=O)O (stereo not drawn)
inactive: locus YAL013W, strain DEP1, active compounds read low 0.993 | locus YAL021C, strain ccr4, active compounds read low 0.98 | locus YAL026C, strain drs2, active compounds read low 0.983 | locus YAL030W, strain snc1, active compounds read low 0.978 | locus YAL040C, strain CLN3, active compounds read low 1.01 | locus YBL061C, strain skt5, active compounds read low 1.01 | locus YBR009C, strain hhf1, active compounds read low 0.991 | locus YBR021W, strain FUR4, active compounds read low 0.988 | locus YBR023C, strain chs3, active compounds read low 1.01 | locus YBR171W, strain sec66, active compounds read low 0.994 | locus YBR229C, strain ROT2, active compounds read low 1.01 | locus YBR231C, strain swc5, active compounds read low 1.01 | locus YBR279W, strain paf1, active compounds read low 1.01 | locus YCL011C, strain gbp2, active compounds read low 0.974 | locus YCL016C, strain dcc1, active compounds read low 0.995 | locus YCL029C, strain bik1, active compounds read low 0.956 | locus YCL061C, strain MRC1 (second series), active compounds read low 1.02 | locus YCL069W, strain vba3, active compounds read low 0.979 | locus YCR088W, strain abp1, active compounds read low 1.01 | locus YDL005C, strain med2, active compounds read low 0.967 | locus YDL035C, strain GPR1, active compounds read low 0.987 | locus YDL040C, strain nat1, active compounds read low 0.997 | locus YDL074C, strain BRE1, active compounds read low 1.05 | locus YDL101C, strain DUN1, active compounds read low 1 | locus YDL134C, strain PPH21, active compounds read low 0.988 | locus YDL185W, strain tfp1, active compounds read low 0.958 | locus YDL192W, strain arf1, active compounds read low 0.968 | locus YDR001C, strain nth1, active compounds read low 0.968 | locus YDR069C, strain doa4, active compounds read low 1.01 | locus YDR101C, strain arx1, active compounds read low 1.01 | locus YDR137W, strain rgp1, active compounds read low 0.945 | locus YDR150W, strain NUM1, active compounds read low 0.994 and 1.01 | locus YDR159W, strain sac3, active compounds read low 0.955 | locus YDR162C, strain NBP2, active compounds read low 0.982 | locus YDR195W, strain ref2 0.975 | locus YDR297W, strain sur2, active compounds read low 0.991 | locus YDR318W, strain mcm21, active compounds read low 0.969 | locus YDR334W, strain swr1, active compounds read low 0.976 | locus YDR335W, strain msn5, active compounds read low 0.988 | locus YDR363W, strain ESC2, active compounds read low 1.02 | locus YDR388W, active compounds read low 0.981 | locus YDR392W, strain spt3, active compounds read low 0.935 | locus YDR502C, strain sam2, active compounds read low 0.987 | locus YEL003W, strain gim4, active compounds read low 0.997 | locus YEL037C, strain rad23, active compounds read low 0.984 | locus YEL061C, strain CIN8 (second series), active compounds read low 0.999 | locus YEL061C, strain CIN8, active compounds read low 0.994 | locus YER002W, strain NOP16, active compounds read low 0.998 | locus YER015W, strain faa2, active compounds read low 0.99 | locus YER016W, strain bim1, active compounds read low 0.988 | locus YER110C, active compounds read low 0.96 | locus YER111C, strain swi4, active compounds read low 1 | locus YER155C, strain BEM2 (second series), active compounds read low 1.01 | locus YER155C, strain BEM2, active compounds read low 1 | locus YER167W, strain BCK2, active compounds read low 0.997 | locus YFR010W, strain ubp6, active compounds read low 0.981 | locus YGL078C, strain dbp3, active compounds read low 0.982 | locus YGL086W, strain mad1, active compounds read low 0.995 | locus YGL167C, strain pmr1, active compounds read low 0.998 | locus YGL173C, strain kem1, active compounds read low 1 | locus YGL227W, strain vid30, active compounds read low 0.996 | locus YGL240W, strain doc1, active compounds read low 1.02 | locus YGL248W, strain PDE1, active compounds read low 1.01 | locus YGL253W, strain hxk2, active compounds read low 0.974 | locus YGR135W, strain pre9, active compounds read low 0.974 | locus YGR252W, strain gcn5, active compounds read low 0.996 | locus YHR013C, strain ard1, active compounds read low 0.994 | locus YHR027C, strain rpn1, active compounds read low 1.01 | locus YHR030C, strain SLT2, active compounds read low 0.988 and 0.999 | locus YHR079C, strain IRE1 (second series), active compounds read low 0.965 | locus YHR079C, strain IRE1, active compounds read low 1.02 | locus YHR094C, strain hxt1, active compounds read low 0.985 | locus YHR129C, strain ARP1, active compounds read low 0.991 | locus YHR142W, strain chs7, active compounds read low 0.975 | locus YHR200W, strain rpn10, active compounds read low 0.96 | locus YIL066C, strain RNR3, active compounds read low 1 | locus YIL073C, strain SPO22, active compounds read low 0.922 | locus YIL125W, strain kgd1, active compounds read low 0.985 | locus YIR030C, strain dcg1, active compounds read low 0.973 | locus YJL092W, strain hpr5, active compounds read low 0.984 | locus YJL095W, strain BCK1 (second series), active compounds read low 0.993 | locus YJL095W, strain BCK1, active compounds read low 1.03 and 0.992 | locus YJL115W, strain asf1, active compounds read low 0.984 | locus YJL129C, strain trk1, active compounds read low 1.02 | locus YJL134W, strain LCB3, active compounds read low 0.99 | locus YJL154C, strain vps35, active compounds read low 0.975 | locus YJL164C, strain tpk1, active compounds read low 0.965 | locus YJL166W, strain qcr8, active compounds read low 1.02 | locus YJL168C, strain set2, active compounds read low 0.979 | locus YJL187C, strain SWE1 (second series), active compounds read low 1.01 | locus YJL187C, strain SWE1, active compounds read low 0.986 | locus YJR043C, strain POL32, active compounds read low 0.997 | locus YJR066W, strain TOR1, active compounds read low 0.966
